# Measured values as given in PubChem BioAssay (NCATS).
# Records with an inconclusive call do not appear. Unmarked numbers belong to inactive results. The call rests on the fitted dose curve; in most records, active means well fitted inhibition curve with a large enough effect; inconclusive means small, poorly fitted or top-dose-only effect; inactive means flat fitted curve, though single readings scatter. *1 amine or outer side, *2 acyl side, *3 side chain or, on linkers, in order; H or OH if unused. Where a SMILES comes first, the peptide text is derived from it. Bridges are numbered along the chain shown (N, C = ends). [ ]: non-standard residue; d: D form. The star is where a group is joined. ξ: configuration not given here. X10 = NC1=NCCC(C(N[*:1])C(=O)[*:2])N1; ΔAla(3-NHCONH2) = NC(=O)NC=C(N)C(=O)O; ξβ3hOrn = NCCCC(N)CC(=O)*; Dap = NC[CH](N)C(=O)O
# Tested on: MKL-1
# Assay: qHTS assay to identify novel small-molecules to repurpose for Merkel cell carcinoma treatment (AID 1296009); further: nearly all actives have a fitted effect of over 60% in size
# Settings: MCC and control cell lines, CellTiter-Glo viability, 72 h; series mostly up to 46 µM; activity change, negative = cytotoxicity: at the top concentration
# How it was run: (§1)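 Cell viability, measured as CellTiter-Glo luminescence, was normalized between DMSO and no-cell wells. The cells had been exposed to 8- or 11-point compound dilutions for 72 hr at 37 degree celsius.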
# On the % scale 0 is the no-effect control and ±100 the full control effect.
row,Structure (SMILES),"activity change, negative = cytotoxicity"
1,CC(C)C[C@@H]1[C@H](c2ccccc2)OC(=O)N1CCCN1CCCCCC1,-5.31%
2,CCOC(=O)CN1CCCC1=O,13%
3,CCOC(=O)C(=O)c1csc(NC=O)n1,8.85%
4,N[C@@H](Cc1cc(I)c(O)c(I)c1)C(=O)O,-1.9%
5,CCOC(=O)Oc1ccc(CCNC(=O)[C@H](CCSC)NC(C)=O)cc1OC(=O)OCC,-1.75%
6,C#CC(C)(CC)OC(=O)c1ccccc1C(=O)O (stereo not drawn),4.1%
7,CCCOc1ccc2c(c1)CC[C@@H]1[C@@H]2CC[C@]2(C)C(OC)CC[C@@H]12 (stereo partly drawn),2.01%
8,CC(C)(C)C1CCC(CC2=C(O)c3ccccc3C(=O)C2=O)CC1 (stereo not drawn),6.33%
9,CN1Cc2cc(C(=O)N3CCC(C4CCNCC4)CC3)ccc2NC(CC(=O)O)C1=O (stereo not drawn),19.6%
10,O=C(O)C1CCC1,22%
11,NCCCC(N)CC(=O)NCC1NC(=O)C(CO)NC(=O)C(N)CNC(=O)C(C2CCN=C(N)N2)NC(=O)C(=CNC(N)=O)NC1=O (stereo not drawn) (H-[Dap]S[Dap](ξβ3hOrn)[ΔAla(3-NHCONH2)][X10]; lactam 1-C; configuration not given here),3.4% [at 0.597 µM]
12,Nc1ccc(C(=O)OCC(O)CO)cc1 (stereo not drawn),4.09%
13,Cc1ccccc1C(=O)N1CC/C(=N\OS(=O)(=O)O)c2ccc(Cl)cc21,-2.46%
14,Cn1cc(S(C)=O)c(=O)c2ccc(F)cc21 (stereo not drawn),18.4%
15,O=C(CS(=O)Cc1ccco1)NC/C=C\COc1cc(CN2CCCCC2)ccn1 (stereo not drawn),-0.62%
16,Cn1c(=O)c2c(ncn2CC(=O)O)n(C)c1=O,5.97%
17,Oc1cccc2[nH]ccc12,4.68%
18,CC(C)C(=O)Nc1cccc(C2CN3CCSC3=N2)c1 (stereo not drawn),6.13%
19,CCOC(=O)C(=O)CCCCCCl,10.6%
20,CNC[C@H](O)[C@@H](O)[C@H](O)[C@H](O)CO,20.1%

row,Structure (SMILES),"activity change, negative = cytotoxicity"
1,CC(C)CCCC(C)NCCC(C)C (stereo not drawn),-14.9%
2,CCc1cccc2c(CCO)c[nH]c12,9.2%
3,Clc1ccc2c(c1)Nc1ccccc1S2,1.73%
4,CN1C(=O)c2ccccc2C1=O,3.37% [at 92.7 µM]
5,CC(=O)N(CC(=O)N(C)C)c1ccccc1,-10.5%
6,CC(=O)OC[C@H]1O[C@@H](OC(C)=O)[C@H](OC(C)=O)[C@@H]1OC(C)=O,3.97%
7,C/C(=C1\CCOC(=O)S1)N(C=O)Cc1cnc(C)nc1N,-17.1%
8,Cc1cc(=O)oc2cc(O[C@@H]3SC[C@@H](O)[C@H](O)[C@H]3O)ccc12,8.88%
9,Fc1ccc(C(c2ccc(F)cc2)N2CCNCC2)cc1,6.45%
10,NC(=O)NS(=O)(=O)c1ccc(Cl)cc1,4.31%
11,NC(=O)COCCN1CCN(C(c2ccccc2)c2ccc(Cl)cc2)CC1 (stereo not drawn),-5.5%
12,CC1(C)O[C@@H]2C[C@H]3[C@@H]4CCC5=CC(=O)C=C[C@]5(C)[C@@]4(F)[C@@H](O)C[C@]3(C)[C@]2(C(=O)CO)O1,4.88%
13,COC(=O)c1ccc(NC(C)=O)cc1OC,15.1%
14,O=C(O)CCCC[C@@H]1SC[C@@H]2NC(=O)N[C@@H]21,19.6%
15,O=C(O)CCC(=O)OC[C@@H](NC(=O)C(Cl)Cl)[C@H](O)c1ccc([N+](=O)[O-])cc1,9.84%
16,C[C@H]1C[C@H](O)c2ccsc2S1(=O)=O,6.68%
17,[O-][n+]1cccc(/C(Cl)=N/OC[C@@H](O)CN2CCCCC2)c1,5.13%
18,CCOC(=O)c1ccc(OCCN2C[C@H](O)[C@@H](O)[C@H](O)[C@H]2CO)cc1,18.7%
19,CCCCOC(=O)CCCCCCCCC(=O)OCCCC,9.85%

# Tested on: MKL-2
# Assay: as above
# Settings: MCC and control cell lines, CellTiter-Glo viability, 72 h; series mostly up to 46 µM; activity change, negative = cytotoxicity: at the top concentration
# How it was run: as §1
row,Structure (SMILES),"activity change, negative = cytotoxicity"
1,CC(C)C[C@@H]1[C@H](c2ccccc2)OC(=O)N1CCCN1CCCCCC1,-7.3%
2,CCOC(=O)CN1CCCC1=O,10.5%
3,CCOC(=O)C(=O)c1csc(NC=O)n1,4.75%
4,N[C@@H](Cc1cc(I)c(O)c(I)c1)C(=O)O,-16.7%
5,CCOC(=O)Oc1ccc(CCNC(=O)[C@H](CCSC)NC(C)=O)cc1OC(=O)OCC,19.4%
6,C#CC(C)(CC)OC(=O)c1ccccc1C(=O)O (stereo not drawn),20.9%
7,CCCOc1ccc2c(c1)CC[C@@H]1[C@@H]2CC[C@]2(C)C(OC)CC[C@@H]12 (stereo partly drawn),9.46%
8,CC(C)(C)C1CCC(CC2=C(O)c3ccccc3C(=O)C2=O)CC1 (stereo not drawn),13.1%
9,CN1Cc2cc(C(=O)N3CCC(C4CCNCC4)CC3)ccc2NC(CC(=O)O)C1=O (stereo not drawn),7.62%
10,O=C(O)C1CCC1,6.92%
11,NCCCC(N)CC(=O)NCC1NC(=O)C(CO)NC(=O)C(N)CNC(=O)C(C2CCN=C(N)N2)NC(=O)C(=CNC(N)=O)NC1=O (stereo not drawn) (H-[Dap]S[Dap](ξβ3hOrn)[ΔAla(3-NHCONH2)][X10]; lactam 1-C; configuration not given here),1.36% [at 0.597 µM]
12,Nc1ccc(C(=O)OCC(O)CO)cc1 (stereo not drawn),16.6%
13,Cc1ccccc1C(=O)N1CC/C(=N\OS(=O)(=O)O)c2ccc(Cl)cc21,-7.6%
14,Cn1cc(S(C)=O)c(=O)c2ccc(F)cc21 (stereo not drawn),6.41%
15,O=C(CS(=O)Cc1ccco1)NC/C=C\COc1cc(CN2CCCCC2)ccn1 (stereo not drawn),-1.77%
16,Cn1c(=O)c2c(ncn2CC(=O)O)n(C)c1=O,13.4%
17,Oc1cccc2[nH]ccc12,-28.2%
18,CC(C)C(=O)Nc1cccc(C2CN3CCSC3=N2)c1 (stereo not drawn),4.2%
19,CCOC(=O)C(=O)CCCCCCl,11.4%
20,CNC[C@H](O)[C@@H](O)[C@H](O)[C@H](O)CO,2.71%

row,Structure (SMILES),"activity change, negative = cytotoxicity"
1,CC(C)CCCC(C)NCCC(C)C (stereo not drawn),-0.451%
2,CCc1cccc2c(CCO)c[nH]c12,9.67%
3,Clc1ccc2c(c1)Nc1ccccc1S2,-3.59%
4,CN1C(=O)c2ccccc2C1=O,2.54% [at 92.7 µM]
5,CC(=O)N(CC(=O)N(C)C)c1ccccc1,-26.1%
6,CC(=O)OC[C@H]1O[C@@H](OC(C)=O)[C@H](OC(C)=O)[C@@H]1OC(C)=O,17.7%
7,C/C(=C1\CCOC(=O)S1)N(C=O)Cc1cnc(C)nc1N,-3.21%
8,Cc1cc(=O)oc2cc(O[C@@H]3SC[C@@H](O)[C@H](O)[C@H]3O)ccc12,4.65%
9,Fc1ccc(C(c2ccc(F)cc2)N2CCNCC2)cc1,11.1%
10,NC(=O)NS(=O)(=O)c1ccc(Cl)cc1,5.86%
11,NC(=O)COCCN1CCN(C(c2ccccc2)c2ccc(Cl)cc2)CC1 (stereo not drawn),1.41%
12,CC1(C)O[C@@H]2C[C@H]3[C@@H]4CCC5=CC(=O)C=C[C@]5(C)[C@@]4(F)[C@@H](O)C[C@]3(C)[C@]2(C(=O)CO)O1,8.62%
13,COC(=O)c1ccc(NC(C)=O)cc1OC,16.7%
14,O=C(O)CCCC[C@@H]1SC[C@@H]2NC(=O)N[C@@H]21,37.5%
15,O=C(O)CCC(=O)OC[C@@H](NC(=O)C(Cl)Cl)[C@H](O)c1ccc([N+](=O)[O-])cc1,3.69%
16,C[C@H]1C[C@H](O)c2ccsc2S1(=O)=O,14%
17,[O-][n+]1cccc(/C(Cl)=N/OC[C@@H](O)CN2CCCCC2)c1,14%
18,CCOC(=O)c1ccc(OCCN2C[C@H](O)[C@@H](O)[C@H](O)[C@H]2CO)cc1,5.27%
19,CCCCOC(=O)CCCCCCCCC(=O)OCCCC,19.9%
